Data as given in PubChem BioAssay (NCATS).
Values without a mark were called inactive. The source made the active and inactive calls. Calls come from the whole dose curve; as a rule, active = well fitted inhibition curve with a large enough effect; inconclusive = small, poorly fitted or top-dose-only effect; inactive = flat fitted curve, though single readings scatter.

Target: Phosphoglycerate kinase, glycosomal (Trypanosoma brucei brucei) (UniProt P07378)
Assay: qHTS Validation Assay to Find Inhibitors of Phosphoglycerate Kinase (AID 504547)
Conditions: enzymatic PGK inhibition, coupled luminescence read-out; series mostly up to 57.5 µM; activity, negative = inhibition: at the top concentration
Excerpt: NIH Molecular Libraries Probe Production Network [MLPCN]
NIH Chemical Genomics Center [NCGC]
PI Name: Malcolm Walkinshaw, University of Edinburgh
Several species of the Trypanosomatidae family of parasitic protozoans cause a spectrum of diseases
throughout the tropical and subtropical world. Sleeping sickness, caused by two subspecies of Trypanosoma brucei, is endemic to areas of sub-Saharan Africa, while Chagas disease, a manifestation of Trypanosoma cruzi infection, is prevalent throughout Central and South America. In addition, many species of Leishmania are responsible for a range of cutaneous and visceral diseases, causing ulcers, destructive lesions and kalaazar, a lethal infection of the viscera. Collectively, these organisms infect 30 million people worldwide (~500 million live in endemic areas), and account for ~130,000 deaths annually. Given their debilitating and prevalent nature, trypanosomatid parasites impose a heavy medical, economic and social burden on entire populations, primarily in the developing world. The problem is further exacerbated by the fact that existing treatments have progressed little in the past 50 years, and current drugs show high toxicity and poor efficacy.
Blood-stream stages of T. brucei are entirely dependent on glycolysis as a source of ATP, and the tricarboxylic acid cycle and oxidative phosphorylation are both repressed. Glycolysis in axenically cultured T. cruzi, representing the intracellular pathogenic stage, is also essential for these parasites. […] Previous studies have shown that the glycolytic enzyme, phosphoglycerate kinase (PGK), is a viable target for drugs to kill these parasites.
NCGC Assay Protocol Summary:
Briefly, 3ul of substrate/PGK buffer (columns 1,2,5-48) are dispensed into Greiner white solid bottom 1536-well assay plates; columns 3-4 receive only TEA buffer as 0x PGK controls. Compounds are then transferred via Kalypsys pin tool equipped with 1536-pin array (10nl slotted pins, V&P Scientific, San Diego, CA). Following addition of compound, 1ul of GAPDH (100nM final concentration, all columns) is added to initiate the reaction (this upstream coupling enzyme is necessary for in-well production of PGK substrate, 1,3-bisphosphoglycerate (1,3-BPG), which is unstable and not commercially available). The plates are then incubated at room temperature for 60 minutes. Kinase-Glo Plus reagent is added (2ul) and plates incubated for 10 minutes, before being transferred to a ViewLux high-throughput CCD imager (PerkinElmer) wherein single end-point measurements of luminescence are acquired using a clear filter. All reagents are diluted in an assay buffer consisting of 100mM TEA (pH 7.6), 5mM MgCl2 and 0.01% Tween-20.
Potency is the fitted concentration of half-maximal effect.

Sequence of Phosphoglycerate kinase, glycosomal (Trypanosoma brucei brucei) (P07378 whole entry, looked up): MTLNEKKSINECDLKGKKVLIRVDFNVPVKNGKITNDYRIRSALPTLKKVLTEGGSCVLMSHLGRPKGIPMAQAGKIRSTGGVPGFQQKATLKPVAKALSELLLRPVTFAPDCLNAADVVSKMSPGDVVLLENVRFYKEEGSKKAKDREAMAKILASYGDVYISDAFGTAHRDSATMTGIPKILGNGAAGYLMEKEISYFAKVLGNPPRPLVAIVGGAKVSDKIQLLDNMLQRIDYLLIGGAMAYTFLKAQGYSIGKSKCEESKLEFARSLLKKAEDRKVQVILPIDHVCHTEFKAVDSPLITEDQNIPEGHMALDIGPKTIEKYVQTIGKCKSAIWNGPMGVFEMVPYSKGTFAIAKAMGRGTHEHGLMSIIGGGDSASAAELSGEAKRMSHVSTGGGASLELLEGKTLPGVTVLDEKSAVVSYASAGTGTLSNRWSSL

Going from `CCCc1c(-c2ccc(O)cc2)nn(-c2ccc(O)cc2)c1-c1ccc(O)cc1` to `CC[C@@H]1Cc2cc(O)ccc2C2=C1c1ccc(O)cc1C[C@H]2CC`, the “activity, negative = inhibition” value rises from 0.918% to 7.82%.

Going from `CC(=O)[C@H]1CCC2C3CC=C4C[C@@H](OS(=O)(=O)O)CC[C@]4(C)C3CC[C@@]21C` (stereo not given in full) to `OC[C@H]1O[C@H](n2cnc3c(N[C@H]4CCC[C@@H]4O)ncnc32)[C@H](O)[C@@H]1O`, the “activity, negative = inhibition” value rises from -2.73% to 4.12%.

First: O=C(O)c1cc2cc(F)ccc2[nH]1
Second: COc1cc(CC(=O)O)ccc1O
The “activity, negative = inhibition” value of the first is lower: -0.0428% for the first, 6.73% for the second.

Going from `O=C1Nc2ccc(I)cc2/C1=C/c1cc(Br)c(O)c(Br)c1` to `O=c1cc(-c2ccccc2F)[nH]c2cc3c(cc12)OCO3`, the “activity, negative = inhibition” value falls from -0.517% to -1.71%.

Going from `NC(=Nc1ccccc1)NC(=O)c1nc(Cl)c(N)nc1N` to `O=c1cc(-c2ccccc2)[nH]c2nc(Cl)ccc12`, the “activity, negative = inhibition” value falls from 11.8% to 2.47%.

Compared with `COC1(C2=NCCN2)COc2ccccc2O1` (stereo not given), `CCOC(=O)C12CC1/C(=N/O)c1ccccc1O2` (stereo not given) is higher in “activity, negative = inhibition” value: -0.0325% for the first, 4.65% for the second.

First: CNCCNS(=O)(=O)c1cccc2cnccc12
Second: Clc1nccc2c1ccc1ccccc12
The “activity, negative = inhibition” value of the first is lower: 2.88% for the first, 7% for the second.

Going from `N#Cc1cc2nc(O)c(O)nc2cc1[N+](=O)[O-]` to `N#Cc1cc([N+](=O)[O-])c2sc(C(N)=O)[n+]([O-])c2c1`, the “activity, negative = inhibition” value rises from 5.93% to 6.2%.

First: O=c1onc2cnc3ccccc3n12
Second: N=S(=O)(O)Cc1noc2ccccc12
The “activity, negative = inhibition” value of the first is lower: 5.16% for the first, 10.8% for the second.

Compared with `N[C@H](C(=O)O)[C@H](O)C(=O)O`, `N[C@H](C(=O)O)[C@H](Cc1ccccc1)C(=O)O` is higher in “activity, negative = inhibition” value: -3.41% for the first, 4.94% for the second.

Going from `Cc1ccc2c(c1)C(N1CCN(C)CC1)=Nc1cccnc1N2` to `CC(=O)NNC(=O)N1Cc2ccccc2Oc2ccc(Cl)cc21`, the “activity, negative = inhibition” value rises from 4.34% to 8.27%.

First: Nc1ncnc2c1nc(Sc1ccc(Cl)cc1)n2[C@H]1OC2COP(=O)(O)O[C@@H]2C1O (stereo not given in full)
Second: OC[C@H]1O[C@@H](n2cnc3cncnc32)[C@H](O)[C@@H]1O
The “activity, negative = inhibition” value of the first is lower: 1.65% for the first, 7.79% for the second.

Compared with `NC1C=CC=C(C(=O)O)C1` (stereo not given), `N[C@@H](Cc1ccc(O)c(I)c1)C(=O)O` is higher in “activity, negative = inhibition” value: -4.97% for the first, 4.12% for the second.

Compared with `NCCS(=O)O`, `N[C@@H](CS(=O)O)C(=O)O` is lower in “activity, negative = inhibition” value: 0.0634% for the first, -1.08% for the second.

First: O=c1ccn([C@@H]2O[C@H](COP(=O)(O)OP(=O)(O)O)[C@@H](O)[C@H]2O)c(=O)[nH]1
Second: Cn1c(=O)[nH]c2ncn(C)c2c1=O
The “activity, negative = inhibition” value of the first is lower: 0.575% for the first, 8.82% for the second.

First: COc1cc([C@@H]2c3cc4c(cc3[C@H](O)C3COC(=O)[C@@H]32)OCO4)cc(OC)c1OC (stereo not given in full)
Second: COC(=O)C1=C(C)NC(C)=C([N+](=O)[O-])C1c1ccccc1C(F)(F)F (stereo not given)
The “activity, negative = inhibition” value of the first is lower: 9.14% for the first, 17.4% for the second.

First: COCc1nc2c([nH]1)c(=O)n(C)c(=O)n2CC(C)C
Second: CC(C)Cn1c(=O)n(C)c(=O)c2[nH]cnc21
The “activity, negative = inhibition” value of the first is higher: 6.61% for the first, -2.55% for the second.

Going from `CCCCC[C@H](CC(=O)NO)C(=O)N[C@H](C(=O)N1CCC[C@H]1CO)C(C)C` to `CC(C)[C@@H]1CC[C@@H](C)C[C@@H]1P(=O)(c1ccccc1)c1ccccc1`, the “activity, negative = inhibition” value rises from 1.7% to 5.96%.

Going from `[Li+]` to `NC[C@@H]1O[C@H](c2ccccc2)Cc2c1ccc(O)c2O`, the “activity, negative = inhibition” value rises from 7.13% to 8%.

For `NCC(O)c1ccc(O)c(O)c1` (stereo not given), the Potency was 4780 nM (active).
`O=C(O)C1=CC(=C(c2ccc(O)c(C(=O)O)c2)c2ccc(O)c(C(=O)O)c2)C=CC1=O` was tested, and the Potency was 75.7 nM (active).
